# From the supplement of paper PMC4466140
# Target: AgAbp1
# Assay: SPOT peptide array binding signal intensity (averaged, normalized) (arbitrary units (background-subtracted, floor 0; scale differs between SH3 domains)); higher = stronger binding of the SH3 domain to the peptide
# Procedure: (§1)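 GST-tagged SH3 domains from S. cerevisiae (Sc), A. gossypii (Ag), C. albicans (Ca) and S. pombe (Sp) were incubated at 10 ug/ml overnight at 4 C on cellulose SPOT membranes carrying 292 synthetic 15-mer peptides mined from the S. cerevisiae proteome (cysteines replaced by serines). Binding was detected with anti-GST antibody, HRP secondary and chemiluminescence, quantified with Genespotter, and reported as normalized spot intensities averaged over biological replicates.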
row,Binder,SPOT peptide array binding signal intensity
1,QNTPPLPPKPKSPHL,29

# Target: AgBbc1
# Assay: as above
# Procedure: as §1
row,Binder,SPOT peptide array binding signal intensity
1,QNTPPLPPKPKSPHL,4.75

# Target: AgBem1-D1
# Assay: as above
# Procedure: as §1
row,Binder,SPOT peptide array binding signal intensity
1,QNTPPLPPKPKSPHL,≤ 0

# Target: AgBzz1-D1
# Assay: as above
# Procedure: as §1
row,Binder,SPOT peptide array binding signal intensity
1,QNTPPLPPKPKSPHL,30

# Target: AgBzz1-D2
# Assay: as above
# Procedure: as §1
row,Binder,SPOT peptide array binding signal intensity
1,QNTPPLPPKPKSPHL,38

# Target: AgCyk3
# Assay: as above
# Procedure: as §1
row,Binder,SPOT peptide array binding signal intensity
1,QNTPPLPPKPKSPHL,≤ 0

# Target: AgFus1
# Assay: as above
# Procedure: as §1
row,Binder,SPOT peptide array binding signal intensity
1,QNTPPLPPKPKSPHL,17.5

# Target: AgHof1
# Assay: as above
# Procedure: as §1
row,Binder,SPOT peptide array binding signal intensity
1,QNTPPLPPKPKSPHL,777

# Target: AgHse1
# Assay: as above
# Procedure: as §1
row,Binder,SPOT peptide array binding signal intensity
1,QNTPPLPPKPKSPHL,39.5

# Target: AgLsb1
# Assay: as above
# Procedure: as §1
row,Binder,SPOT peptide array binding signal intensity
1,QNTPPLPPKPKSPHL,1

# Target: AgLsb4
# Assay: as above
# Procedure: as §1
row,Binder,SPOT peptide array binding signal intensity
1,QNTPPLPPKPKSPHL,60.5

# Target: AgMyo5
# Assay: as above
# Procedure: as §1
row,Binder,SPOT peptide array binding signal intensity
1,QNTPPLPPKPKSPHL,≤ 0

# Target: AgNbp2
# Assay: as above
# Procedure: as §1
row,Binder,SPOT peptide array binding signal intensity
1,QNTPPLPPKPKSPHL,6.5

# Target: AgRvs167
# Assay: as above
# Procedure: as §1
row,Binder,SPOT peptide array binding signal intensity
1,QNTPPLPPKPKSPHL,1

# Target: AgSho1
# Assay: as above
# Procedure: as §1
row,Binder,SPOT peptide array binding signal intensity
1,QNTPPLPPKPKSPHL,54

# Target: AgSla1-D1-D2
# Assay: as above
# Procedure: as §1
row,Binder,SPOT peptide array binding signal intensity
1,QNTPPLPPKPKSPHL,2

# Target: AgSla1-D3
# Assay: as above
# Procedure: as §1
row,Binder,SPOT peptide array binding signal intensity
1,QNTPPLPPKPKSPHL,1.5

# Target: CaAbp1-D1
# Assay: as above
# Procedure: as §1
row,Binder,SPOT peptide array binding signal intensity
1,QNTPPLPPKPKSPHL,55

# Target: CaAbp1-D2
# Assay: as above
# Procedure: as §1
row,Binder,SPOT peptide array binding signal intensity
1,QNTPPLPPKPKSPHL,226

# Target: CaBbc1
# Assay: as above
# Procedure: as §1
row,Binder,SPOT peptide array binding signal intensity
1,QNTPPLPPKPKSPHL,41.5

# Target: CaBem1-D1
# Assay: as above
# Procedure: as §1
row,Binder,SPOT peptide array binding signal intensity
1,QNTPPLPPKPKSPHL,≤ 0

# Target: CaBzz1-D1
# Assay: as above
# Procedure: as §1
row,Binder,SPOT peptide array binding signal intensity
1,QNTPPLPPKPKSPHL,46.5

# Target: CaBzz1-D2
# Assay: as above
# Procedure: as §1
row,Binder,SPOT peptide array binding signal intensity
1,QNTPPLPPKPKSPHL,48.2

# Target: CaCyk3
# Assay: as above
# Procedure: as §1
row,Binder,SPOT peptide array binding signal intensity
1,QNTPPLPPKPKSPHL,1

# Target: CaFus1
# Assay: as above
# Procedure: as §1
row,Binder,SPOT peptide array binding signal intensity
1,QNTPPLPPKPKSPHL,≤ 0

# Target: CaHof1
# Assay: as above
# Procedure: as §1
row,Binder,SPOT peptide array binding signal intensity
1,QNTPPLPPKPKSPHL,3

# Target: CaHse1
# Assay: as above
# Procedure: as §1
row,Binder,SPOT peptide array binding signal intensity
1,QNTPPLPPKPKSPHL,1110

# Target: CaLsb1
# Assay: as above
# Procedure: as §1
row,Binder,SPOT peptide array binding signal intensity
1,QNTPPLPPKPKSPHL,0.5

# Target: CaLsb4
# Assay: as above
# Procedure: as §1
row,Binder,SPOT peptide array binding signal intensity
1,QNTPPLPPKPKSPHL,521

# Target: CaMyo5
# Assay: as above
# Procedure: as §1
row,Binder,SPOT peptide array binding signal intensity
1,QNTPPLPPKPKSPHL,4

# Target: CaNbp2
# Assay: as above
# Procedure: as §1
row,Binder,SPOT peptide array binding signal intensity
1,QNTPPLPPKPKSPHL,≤ 0

# Target: CaRvs167
# Assay: as above
# Procedure: as §1
row,Binder,SPOT peptide array binding signal intensity
1,QNTPPLPPKPKSPHL,5.67

# Target: CaRvs167-3
# Assay: as above
# Procedure: as §1
row,Binder,SPOT peptide array binding signal intensity
1,QNTPPLPPKPKSPHL,6

# Target: CaSho1
# Assay: as above
# Procedure: as §1
row,Binder,SPOT peptide array binding signal intensity
1,QNTPPLPPKPKSPHL,81

# Target: CaSla1-D1-D2
# Assay: as above
# Procedure: as §1
row,Binder,SPOT peptide array binding signal intensity
1,QNTPPLPPKPKSPHL,≤ 0

# Target: CaSla1-D3
# Assay: as above
# Procedure: as §1
row,Binder,SPOT peptide array binding signal intensity
1,QNTPPLPPKPKSPHL,3.5

# Target: ScAbp1
# Assay: as above
# Procedure: as §1
row,Binder,SPOT peptide array binding signal intensity
1,QNTPPLPPKPKSPHL,≤ 0

# Target: ScBbc1
# Assay: as above
# Procedure: as §1
row,Binder,SPOT peptide array binding signal intensity
1,QNTPPLPPKPKSPHL,≤ 0

# Target: ScBem1-D1
# Assay: as above
# Procedure: as §1
row,Binder,SPOT peptide array binding signal intensity
1,QNTPPLPPKPKSPHL,≤ 0

# Target: ScBzz1-D1
# Assay: as above
# Procedure: as §1
row,Binder,SPOT peptide array binding signal intensity
1,QNTPPLPPKPKSPHL,≤ 0

# Target: ScBzz1-D2
# Assay: as above
# Procedure: as §1
row,Binder,SPOT peptide array binding signal intensity
1,QNTPPLPPKPKSPHL,4

# Target: ScCyk3
# Assay: as above
# Procedure: as §1
row,Binder,SPOT peptide array binding signal intensity
1,QNTPPLPPKPKSPHL,1

# Target: ScFus1
# Assay: as above
# Procedure: as §1
row,Binder,SPOT peptide array binding signal intensity
1,QNTPPLPPKPKSPHL,21

# Target: ScHof1
# Assay: as above
# Procedure: as §1
row,Binder,SPOT peptide array binding signal intensity
1,QNTPPLPPKPKSPHL,196

# Target: ScHse1
# Assay: as above
# Procedure: as §1
row,Binder,SPOT peptide array binding signal intensity
1,QNTPPLPPKPKSPHL,≤ 0

# Target: ScLsb1
# Assay: as above
# Procedure: as §1
row,Binder,SPOT peptide array binding signal intensity
1,QNTPPLPPKPKSPHL,1

# Target: ScLsb2
# Assay: as above
# Procedure: as §1
row,Binder,SPOT peptide array binding signal intensity
1,QNTPPLPPKPKSPHL,1

# Target: ScLsb3
# Assay: as above
# Procedure: as §1
row,Binder,SPOT peptide array binding signal intensity
1,QNTPPLPPKPKSPHL,4390

# Target: ScLsb4
# Assay: as above
# Procedure: as §1
row,Binder,SPOT peptide array binding signal intensity
1,QNTPPLPPKPKSPHL,52

# Target: ScMyo3
# Assay: as above
# Procedure: as §1
row,Binder,SPOT peptide array binding signal intensity
1,QNTPPLPPKPKSPHL,2

# Target: ScMyo5
# Assay: as above
# Procedure: as §1
row,Binder,SPOT peptide array binding signal intensity
1,QNTPPLPPKPKSPHL,≤ 0

# Target: ScNbp2
# Assay: as above
# Procedure: as §1
row,Binder,SPOT peptide array binding signal intensity
1,QNTPPLPPKPKSPHL,7.5

# Target: ScPex13
# Assay: as above
# Procedure: as §1
row,Binder,SPOT peptide array binding signal intensity
1,QNTPPLPPKPKSPHL,1360

# Target: ScRvs167
# Assay: as above
# Procedure: as §1
row,Binder,SPOT peptide array binding signal intensity
1,QNTPPLPPKPKSPHL,57.2

# Target: ScSho1
# Assay: as above
# Procedure: as §1
row,Binder,SPOT peptide array binding signal intensity
1,QNTPPLPPKPKSPHL,268

# Target: ScSla1-D1-D2
# Assay: as above
# Procedure: as §1
row,Binder,SPOT peptide array binding signal intensity
1,QNTPPLPPKPKSPHL,≤ 0

# Target: ScSla1-D3
# Assay: as above
# Procedure: as §1
row,Binder,SPOT peptide array binding signal intensity
1,QNTPPLPPKPKSPHL,4.5

# Target: SpAbp1-D1
# Assay: as above
# Procedure: as §1
row,Binder,SPOT peptide array binding signal intensity
1,QNTPPLPPKPKSPHL,≤ 0

# Target: SpBbc1
# Assay: as above
# Procedure: as §1
row,Binder,SPOT peptide array binding signal intensity
1,QNTPPLPPKPKSPHL,≤ 0

# Target: SpBzz1-D1
# Assay: as above
# Procedure: as §1
row,Binder,SPOT peptide array binding signal intensity
1,QNTPPLPPKPKSPHL,302

# Target: SpBzz1-D2
# Assay: as above
# Procedure: as §1
row,Binder,SPOT peptide array binding signal intensity
1,QNTPPLPPKPKSPHL,2.5

# Target: SpCyk3
# Assay: as above
# Procedure: as §1
row,Binder,SPOT peptide array binding signal intensity
1,QNTPPLPPKPKSPHL,≤ 0

# Target: SpHof1
# Assay: as above
# Procedure: as §1
row,Binder,SPOT peptide array binding signal intensity
1,QNTPPLPPKPKSPHL,≤ 0

# Target: SpHof1-2
# Assay: as above
# Procedure: as §1
row,Binder,SPOT peptide array binding signal intensity
1,QNTPPLPPKPKSPHL,11.2

# Target: SpHof1-3
# Assay: as above
# Procedure: as §1
row,Binder,SPOT peptide array binding signal intensity
1,QNTPPLPPKPKSPHL,28.8

# Target: SpHse1
# Assay: as above
# Procedure: as §1
row,Binder,SPOT peptide array binding signal intensity
1,QNTPPLPPKPKSPHL,16

# Target: SpLsb1
# Assay: as above
# Procedure: as §1
row,Binder,SPOT peptide array binding signal intensity
1,QNTPPLPPKPKSPHL,956

# Target: SpLsb4
# Assay: as above
# Procedure: as §1
row,Binder,SPOT peptide array binding signal intensity
1,QNTPPLPPKPKSPHL,1280

# Target: SpMyo1
# Assay: as above
# Procedure: as §1
row,Binder,SPOT peptide array binding signal intensity
1,QNTPPLPPKPKSPHL,19.5

# Target: SpNbp2
# Assay: as above
# Procedure: as §1
row,Binder,SPOT peptide array binding signal intensity
1,QNTPPLPPKPKSPHL,42

# Target: SpPex13
# Assay: as above
# Procedure: as §1
row,Binder,SPOT peptide array binding signal intensity
1,QNTPPLPPKPKSPHL,0.5

# Target: SpRvs167
# Assay: as above
# Procedure: as §1
row,Binder,SPOT peptide array binding signal intensity
1,QNTPPLPPKPKSPHL,1090

# Target: SpSla1-D1-D2
# Assay: as above
# Procedure: as §1
row,Binder,SPOT peptide array binding signal intensity
1,QNTPPLPPKPKSPHL,≤ 0

# Target: SpSla1-D3
# Assay: as above
# Procedure: as §1
row,Binder,SPOT peptide array binding signal intensity
1,QNTPPLPPKPKSPHL,3
